Measured values as given in a collection of fitness landscapes (doi:10.1126/science.1257360).
Whole data set: some 140,000 sequences, median “enrichment ratio after two sorts for PhoP signalling” near 0, cut for the highest 2% near 11. The sample as a whole holds a higher share of the highest values than the screen did.

B1: PhoQ; a variant is named by its letters at X, in order, P23837 (parent)
chain: MKKLLRLFFPLSLRVRFLLATAAVVLVLSLAYGMVALIGYSVSFDKTTFRLLRGESNLFYTLAKWENNKLHVELPENIDKQSPTMTLIYDENGQLLWAQRDVPWLMKMIQPDWLKSNGFHEIEADVNDTSLLLSGDHSIQQQLQEVREDDDDAEMTHSVAVNVYPATSRMPKLTIVVVDTIPVELKSSYMVWSWFIYVLSANLLLVIPLLWVAAWWSLRPIEALAKEVRELEEHNRELLNPATTRELTSLVRNLNRLLKSERERYDKYRTTLTDLTHSLKTPLXXLQXXLRSLRSEKMSVSDAEPVMLEQISRISQQIGYYLHRASMRGGTLLSRELHPVAPLLDNLTSALNKVYQRKGVNISLDISPEISFVGEQNDFVEVMGNVLDNACKYCLEFVEISARQTDEHLYIVVEDDGPGIPLSKREVIFDRGQRVDTLRPGQGVGLAVAREITEQYEGKIVAGESMLGGARMEVIFGRQHSAPKDE

Variants of: B1
Experiment: enrichment ratio after two sorts for PhoP signalling (ratio (wild type AVST 3.29)); higher = more functional
Details: with PhoP (E. coli)

Row | Variant | enrichment ratio
1 | LCCT | ≤ 0.25
2 | EDCL | ≤ 0.25
3 | KEMG | ≤ 0.25
4 | KYQL | ≤ 0.25
5 | SLQL | 5.85
6 | QEQL | ≤ 0.25
7 | SGQL | 12
8 | YTQL | ≤ 0.25
9 | SQQL | 2.28
10 | SIQL | 13.1
11 | SMQL | 12.1
12 | SAQL | 9.87
13 | STQL | 17.1
14 | NIQL | ≤ 0.25
15 | QLRC | ≤ 0.25
16 | KRKR | ≤ 0.25
17 | YDDH | ≤ 0.25
18 | EAQW | ≤ 0.25
19 | TNTK | ≤ 0.25
20 | TNTC | 11.6
21 | TNTS | 13.4
22 | TNTI | 15.8
23 | TNTA | 10.1
24 | TNNK | ≤ 0.25
25 | TNTD | ≤ 0.25
26 | TNIC | ≤ 0.25

Row | Variant | enrichment ratio
27 | TNTH | 1.01
28 | WEHT | ≤ 0.25
29 | FCPF | ≤ 0.25
30 | IDMQ | ≤ 0.25
31 | VSQK | ≤ 0.25
32 | MKCQ | ≤ 0.25
33 | TKCQ | 11.7
34 | AICQ | 3.77
35 | HKCQ | ≤ 0.25
36 | AWCQ | ≤ 0.25
37 | AKCQ | 19.1
38 | PWVC | ≤ 0.25
39 | TKCI | 10.8
40 | KKCL | 1.66
41 | TKCV | 30.6
42 | GGMT | ≤ 0.25
43 | MKCL | 16.5
44 | KKCV | ≤ 0.25
45 | MMCL | 4.1
46 | AKCV | 3.07
47 | TKCL | 14.6
48 | TKCE | 7.83
49 | HKCL | 3.32
50 | TKCS | 13.2
51 | SKMP | ≤ 0.25
52 | GFDT | ≤ 0.25

Row | Variant | enrichment ratio
53 | WRTW | ≤ 0.25
54 | DDAA | ≤ 0.25
55 | ARFW | ≤ 0.25
56 | GGAC | ≤ 0.25
57 | KKAC | ≤ 0.25
58 | TGAC | 11.4
59 | SPAC | ≤ 0.25
60 | VHAC | ≤ 0.25
61 | NGAC | ≤ 0.25
62 | KYAC | ≤ 0.25
63 | AEFC | 6.7
64 | AEAC | 43.5
65 | AEYS | 1.65
66 | AIAC | 19.1
67 | SIAC | 13
68 | MDLS | ≤ 0.25
69 | WPPG | ≤ 0.25
70 | LANA | ≤ 0.25
71 | GFDD | ≤ 0.25
72 | LCAI | ≤ 0.25
73 | VLNL | ≤ 0.25
74 | RIAC | ≤ 0.25
75 | WIAC | ≤ 0.25
76 | TIAC | 12.1
77 | ADAC | 0.792
78 | AKAC | 19.7

Row | Variant | enrichment ratio
79 | AAAC | ≤ 0.25
80 | MYGT | ≤ 0.25
81 | TEWY | 0.326
82 | MPYR | ≤ 0.25
83 | TTHQ | 26.2
84 | TTHP | ≤ 0.25
85 | TTMQ | 30.4
86 | ITQQ | ≤ 0.25
87 | GYMQ | ≤ 0.25
88 | TTQQ | 21.5
89 | YTHQ | ≤ 0.25
90 | LTQQ | ≤ 0.25
91 | YTMQ | 0.469
92 | YIIQ | ≤ 0.25
93 | QERY | ≤ 0.25
94 | QQLY | ≤ 0.25
95 | CLCR | ≤ 0.25
96 | VMKE | ≤ 0.25
97 | VTRG | ≤ 0.25
98 | QNQF | ≤ 0.25
99 | YTLT | ≤ 0.25
100 | CTLS | ≤ 0.25
101 | TTLS | 15.1
102 | TTLA | 16.9
103 | YTLA | 4.01
104 | YTLS | 4.88

Row | Variant | enrichment ratio
105 | TTLT | 15.8
106 | ITLT | ≤ 0.25
107 | TTPI | 4.3
108 | IYDI | ≤ 0.25
109 | EDSR | ≤ 0.25
110 | KMPM | ≤ 0.25
111 | YVSD | ≤ 0.25
112 | RQYR | ≤ 0.25
113 | HAKY | ≤ 0.25
114 | DMQN | ≤ 0.25
115 | MLWE | ≤ 0.25
116 | TNAQ | 4.37
117 | MNNY | 15.3
118 | MNHP | ≤ 0.25
119 | MNAY | 17
120 | MNAQ | 11.8
121 | MNYI | 9.81
122 | MNYY | ≤ 0.25
123 | TNAY | 2.94
124 | MNHF | 4.26
125 | FVVQ | ≤ 0.25
126 | PGYA | ≤ 0.25
127 | ELDY | ≤ 0.25
128 | SGGL | 6.41
129 | SGDL | ≤ 0.25
130 | GGCL | 8.88

Row | Variant | enrichment ratio
131 | CSCL | 16.1
132 | TSCL | 19.6
133 | KSCL | ≤ 0.25
134 | NSCL | ≤ 0.25
135 | FSCL | 8.2
136 | RGCL | ≤ 0.25
137 | TGCL | 22.4
138 | SGCL | 15.6
139 | CSCS | ≤ 0.25
140 | PKNL | ≤ 0.25
141 | TSYE | ≤ 0.25
142 | RGSH | ≤ 0.25
143 | NMFD | ≤ 0.25
144 | IIHI | ≤ 0.25
145 | LILE | ≤ 0.25
146 | NHCE | ≤ 0.25
147 | NSGM | ≤ 0.25
148 | HPWS | ≤ 0.25
149 | YHCL | ≤ 0.25
150 | GNCL | 18.1
151 | GNNL | 2.95
152 | YSKR | ≤ 0.25
153 | RNAK | ≤ 0.25
154 | ATTK | 10.4
155 | GNTM | 1.94
156 | GHTM | ≤ 0.25

Row | Variant | enrichment ratio
157 | ATWM | ≤ 0.25
158 | ANTM | 44
159 | KKTM | ≤ 0.25
160 | ATTI | 13.7
161 | ATTM | 16.6
162 | ATPM | 0.758
163 | ADTM | ≤ 0.25
164 | ATTA | ≤ 0.25
165 | AITM | 23.3
166 | GVVP | ≤ 0.25
167 | QMYN | ≤ 0.25
168 | EFPL | ≤ 0.25
169 | KIKD | ≤ 0.25
170 | EALR | ≤ 0.25
171 | FKYT | ≤ 0.25
172 | VDAS | ≤ 0.25
173 | EAHV | ≤ 0.25
174 | NFSK | ≤ 0.25
175 | DNFH | ≤ 0.25
176 | TKWF | 13.4
177 | KSWF | ≤ 0.25
178 | QGWF | 18.8
179 | FQWF | ≤ 0.25
180 | QPWF | ≤ 0.25
181 | QKWF | 12.7
182 | FFWF | ≤ 0.25

Row | Variant | enrichment ratio
183 | QRWF | ≤ 0.25
184 | HKWF | ≤ 0.25
185 | VAKP | ≤ 0.25
186 | YQPA | ≤ 0.25
187 | LESI | ≤ 0.25
188 | MTAV | 7.37
189 | AMKH | ≤ 0.25
190 | VGAQ | ≤ 0.25
191 | RNKK | ≤ 0.25
192 | WHKS | ≤ 0.25
193 | HTKL | ≤ 0.25
194 | NMNA | ≤ 0.25
195 | TMTD | ≤ 0.25
196 | TMAT | 11.2
197 | TMND | 21.9
198 | TMNT | 11.9
199 | TMNA | 24.8
200 | TMNS | 7.25
201 | TMKT | ≤ 0.25
202 | TMNI | 3.75
203 | TMPT | ≤ 0.25
204 | TMGD | 3.55
205 | DMNA | ≤ 0.25
